Here are results for 26 molecules from PubChem BioAssay (Tox21).

Assay [1] addresses Luciferin 4-monooxygenase (Photinus pyralis) (UniProt P08659). Put plainly: qHTS assay to identify small molecule inhibitors of firefly luciferase (AID 1224835). Further: series mostly up to about 120 µM; nearly all actives have a fitted effect of over 25% in size. In short, it runs like this: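 Inhibition of purified Photinus luciferase is measured by luminescence. Substrate levels (D-luciferin, ATP) sit at their KM values. Each compound is tested in a concentration series.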
Assay [2] can be described thus: qHTS assay to identify small molecule agonists of the constitutive androstane receptor (CAR) signaling pathway - cell viability counter screen (AID 1224836). Further: series mostly up to about 92 µM; nearly all actives have a fitted effect of over 45% in size. In short, it runs like this: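 HepG2 cells stably carrying hCAR and a CYP2B6-2.2kb reporter were plated 4 h, then given compounds at 15 concentrations plus PK11195 (final 0.75 uM). After 23 h at 37 C, viability was read by CellTiter-Fluor fluorescence.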

The nature of assay [3]: qHTS assay to identify small molecule antagonists of the constitutive androstane receptor (CAR) signaling pathway - cell viability counter screen (AID 1224837). Further: series mostly up to about 92 µM; nearly all actives have a fitted effect of over 45% in size. In short, it runs like this:
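HepG2 cells stably expressing hCAR and a CYP2B6-2.2kb reporter were plated and pre-incubated 4 hr at 37 C/5% CO2, then given compounds at 15 concentrations plus 50 nM CITCO (final). After 23 hr, viability was read by CellTiter-Fluor fluorescence.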

The target in assay [4] is Nuclear receptor subfamily 1 group I member 3 (Homo sapiens) (UniProt Q14994). As to the kind of experiment: qHTS assay to identify small molecule antagonists of the constitutive androstane receptor (CAR) signaling pathway (AID 1224838). Further: nearly all actives have a fitted effect of over 40% in size. Further: potency means the concentration at half of the fitted maximal effect. In short, it runs like this:
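HepG2 cells stably co-transfected with hCAR and a CYP2B6-2.2kb luciferase reporter were seeded 4 h before compound addition at 15 concentrations. Cells were stimulated with 50 nM CITCO (final) for 24 h at 37 C; luciferase luminescence was then read.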

Assay [5] has the same target. As to the kind of experiment: qHTS assay to identify small molecule agonists of the constitutive androstane receptor (CAR) signaling pathway (AID 1224839). Further: nearly all actives have a fitted effect of over 15% in size. Further: potency means the concentration at half of the fitted maximal effect. The method, boiled down:
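HepG2 cells stably expressing hCAR and a CYP2B6-2.2kb luciferase reporter were treated with compounds at 15 concentrations plus 0.75 uM PK11195 (final) for 24 h at 37 C; luminescence was read after ONE-Glo addition.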

The nature of assay [6]: qHTS assay to identify small molecule antagonists of the estrogen related receptor signaling pathway with the pleiotropic PPARgamma coactivator (PGC) from Tox21 10K library - cell viability counter screen (AID 1224840; active means well fitted cell-killing curve with a large enough effect in the repeat runs, not every such curve was filed as active; further: nearly all actives have a fitted effect of over 40% in size). The method, boiled down: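 PGC/ERR cells were seeded at 2,000 cells/well and left 6 hours at 37 C/5% CO2 before pin-tool addition of compounds in DMSO. After 17.5 hours at 37 C, CellTiter-Fluor was added and fluorescence read 30 minutes later.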

Assay [7] can be described thus: qHTS assay to identify small molecule antagonists of the estrogen related receptor signaling pathway with the pleiotropic PPARgamma coactivator (PGC) from Tox21 10K library (AID 1224841; call rule not given here; further: actives are mostly falling curves and most rising ones were filed inactive; nearly all actives have a fitted effect of over 50% in size; further: potency means the concentration at half of the fitted maximal effect). In short, it runs like this: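 PGC/ERR reporter cells were seeded at 2,000 cells/well and held 6 hours at 37 C/5% CO2 before pin-tool addition of compounds in DMSO. After 18 hours at 37 C, One-Glo was added and luminescence read after 30 minutes at room temperature.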

The nature of assay [8]: qHTS assay to identify small molecule agonists of the estrogen related receptor signaling pathway with the pleiotropic PPARgamma coactivator (PGC) from Tox21 10K library (AID 1224842). Further: nearly all actives have a fitted effect of over 15% in size. The method, boiled down: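 Luminescence from One-Glo (30 min, room temperature) measured after PGC/ERR cells had 18 h at 37 C with pinned compound (23 nL in DMSO). Cells had been seeded at 2,000 per well and pre-incubated 6 h.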

The target in assay [9] is Thyrotropin receptor (Homo sapiens) (UniProt P16473). Put plainly: qHTS assay to identify small molecule agonists of the thyroid stimulating hormone receptor (TSHR) signaling pathway (AID 1224843; calls by dose curve; further: nearly all actives have a fitted effect of over 45% in size). The method, boiled down:
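HEK293 cells stably bearing the thyrotropin receptor were plated at 800 cells/well and challenged with compound (30 min, RT). Accumulated cAMP was quantified via cAMP-d2 competing for cryptate-tagged antibody.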

Assay [10] is described as follows: qHTS assay to identify small molecule agonists of the hypoxia (HIF-1) signaling pathway - cell viability counter screen (AID 1224844; calls by dose curve; further: nearly all actives have a fitted effect of over 50% in size; further: potency means the concentration at half of the fitted maximal effect). The method, boiled down: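 HRE-bla ME-180 cells in medium with 0.5% dialyzed FBS were preincubated 5 hrs at 37C, exposed to compounds for 17 hrs, then viability was read as CellTiter-Glo luminescence after 30 min at room temperature, in the reporter wells.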

The structures appear in SMILES notation. Several values for one entry are separate records, joined by “and”; a condition that tells them apart may be missing. Equal entries are not always repeated. Inconclusive results are not listed. A structure can be active in one record and inactive in another. Activity calls are given as the source filed them. Unless noted, the call rests on the fitted dose curve; in most records, active means well fitted curve in the direction sought with a large enough effect in the repeat runs; inconclusive means weak or mixed curves; inactive means no such curve, though single readings can be large; an effect the other way counts as inactive or inconclusive.

Chain of Nuclear receptor subfamily 1 group I member 3 (Homo sapiens) (Q14994 whole entry, looked up): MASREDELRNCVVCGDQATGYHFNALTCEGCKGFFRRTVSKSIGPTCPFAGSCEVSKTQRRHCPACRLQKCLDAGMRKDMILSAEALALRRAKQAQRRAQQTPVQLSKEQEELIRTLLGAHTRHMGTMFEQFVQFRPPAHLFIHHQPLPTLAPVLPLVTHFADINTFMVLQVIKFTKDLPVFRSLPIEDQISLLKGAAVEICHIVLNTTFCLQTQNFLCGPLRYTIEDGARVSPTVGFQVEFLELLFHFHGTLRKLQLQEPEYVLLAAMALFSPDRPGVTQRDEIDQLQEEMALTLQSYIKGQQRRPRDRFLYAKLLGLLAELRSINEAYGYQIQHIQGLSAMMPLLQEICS
Chain of Luciferin 4-monooxygenase (Photinus pyralis) (P08659 whole entry, looked up): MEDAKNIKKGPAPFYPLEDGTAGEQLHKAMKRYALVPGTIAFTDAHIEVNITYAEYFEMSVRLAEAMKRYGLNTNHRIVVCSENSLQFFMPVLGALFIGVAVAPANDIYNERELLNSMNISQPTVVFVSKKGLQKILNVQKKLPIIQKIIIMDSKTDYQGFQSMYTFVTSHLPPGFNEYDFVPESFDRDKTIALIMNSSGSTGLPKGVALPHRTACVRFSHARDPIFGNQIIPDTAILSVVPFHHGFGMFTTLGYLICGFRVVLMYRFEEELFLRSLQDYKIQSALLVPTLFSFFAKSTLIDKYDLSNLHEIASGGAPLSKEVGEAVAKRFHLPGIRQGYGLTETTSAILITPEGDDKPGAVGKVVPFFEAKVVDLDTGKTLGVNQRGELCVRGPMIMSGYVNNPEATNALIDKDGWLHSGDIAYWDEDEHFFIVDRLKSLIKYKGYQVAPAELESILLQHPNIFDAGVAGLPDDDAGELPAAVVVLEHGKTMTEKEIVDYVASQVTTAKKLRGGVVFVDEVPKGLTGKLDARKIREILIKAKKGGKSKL
Chain of Thyrotropin receptor (Homo sapiens) (P16473 whole entry, looked up): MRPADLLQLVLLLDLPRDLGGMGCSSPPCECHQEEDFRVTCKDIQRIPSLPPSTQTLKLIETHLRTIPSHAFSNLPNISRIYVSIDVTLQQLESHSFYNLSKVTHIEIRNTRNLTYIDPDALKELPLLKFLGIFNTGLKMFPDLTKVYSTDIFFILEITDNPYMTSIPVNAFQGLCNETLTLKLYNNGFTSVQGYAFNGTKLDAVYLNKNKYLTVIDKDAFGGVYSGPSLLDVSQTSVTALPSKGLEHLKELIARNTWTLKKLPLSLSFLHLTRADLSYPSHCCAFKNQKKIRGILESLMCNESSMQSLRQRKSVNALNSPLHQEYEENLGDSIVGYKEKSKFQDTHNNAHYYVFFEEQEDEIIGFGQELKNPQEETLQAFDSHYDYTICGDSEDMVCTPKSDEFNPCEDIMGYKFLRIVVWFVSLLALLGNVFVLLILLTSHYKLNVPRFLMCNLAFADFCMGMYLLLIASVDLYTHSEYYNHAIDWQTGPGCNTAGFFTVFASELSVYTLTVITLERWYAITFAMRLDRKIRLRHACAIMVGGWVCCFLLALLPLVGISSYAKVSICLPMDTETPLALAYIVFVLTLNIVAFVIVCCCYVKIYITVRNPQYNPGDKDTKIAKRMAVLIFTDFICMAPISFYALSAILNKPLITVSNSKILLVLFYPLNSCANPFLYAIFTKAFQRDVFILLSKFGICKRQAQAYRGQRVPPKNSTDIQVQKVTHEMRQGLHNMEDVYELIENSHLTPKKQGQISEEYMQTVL

For `O=[N+]([O-])c1ccccc1C(F)(F)F`, the Potency entry in assay [1], in [2], in assay [3], in assay [4], in [5] and in assay [6] was “inactive” throughout. The Potency entry in assay [7], in assay [8], in [9] and in assay [10] was “inactive” each time.

For `O=Cc1ccc(CO)o1`, the Potency result in assay [1], in assay [2], in [3], in [4], in assay [5] and in assay [6] was “inactive” each time. For the same molecule, the Potency entry in [7], in [8], in [9] and in assay [10] was “inactive” in each case.

Regarding `C=CC(C)(C)C`, the Potency entry in [1], in assay [2], in assay [3], in assay [4], in [5] and in assay [6] was “inactive” throughout. Also, the Potency result in assay [7], in [8], in assay [9] and in assay [10] was “inactive” in each case.

As for `COc1ccc2cc3[n+](cc2c1OC)CCc1cc2c(cc1-3)OCO2`, the Potency entry in assay [1], in [2], in assay [3], in [4], in [5] and in [6] was “inactive” in each case. The Potency result in [8] and in assay [10] was “inactive” each time. For the same molecule, the Potency in [7] was 3.88 µM (active) and 7.5 µM (active).

Regarding `CC(C)c1ccc(C(C)C)cc1`, the Potency result in assay [1], in assay [2], in [3], in [4], in [5] and in assay [6] was “inactive” in each case. Moreover, the Potency result in assay [9] and in [10] was “inactive” throughout.

For the molecule `COc1ccc(N)c(OC)c1`, the Potency entry in assay [1], in [2], in [3], in assay [4], in [5] and in [6] was “inactive” throughout. The Potency result in assay [9] and in assay [10] was “inactive” in each case.

With `CC(=O)OC(C)(C)C1CC=C(C)CC1` (configuration not stated), the Potency entry in assay [1], in assay [2], in assay [3], in [4], in [5] and in [6] was “inactive” in each case. Moreover, the Potency result in [7], in assay [8], in assay [9] and in assay [10] was “inactive” in each case.

Take `CN=C(NC#N)NCCSCc1nc[nH]c1C`: the Potency result in assay [1], in assay [2], in assay [3], in assay [4], in assay [5] and in assay [6] was “inactive” each time. The Potency entry in assay [7], in assay [8], in assay [9] and in [10] was “inactive” throughout.

Turning to `O=C1OC(=O)c2c(Cl)c(Cl)c(Cl)c(Cl)c21`, the Potency result in assay [1], in assay [2], in assay [3], in [4], in assay [5] and in assay [6] was “inactive” each time. Further, the Potency entry in assay [7], in [8], in assay [9] and in assay [10] was “inactive” each time.

`CC(C)=CCC/C(C)=C/C=O`: the Potency entry in assay [1], in [2], in [3], in assay [4], in assay [5] and in assay [6] was “inactive” in each case. The Potency entry in assay [9] and in assay [10] was “inactive” each time.

As for `Cc1cc(C)c(O)c(C)c1`, the Potency entry in assay [1], in assay [2], in assay [3], in [4], in assay [5] and in assay [6] was “inactive” each time. The Potency result in assay [7], in assay [8], in assay [9] and in [10] was “inactive” throughout.

With `CCCCCCC(=O)O`, the Potency entry in assay [1], in [2], in assay [3], in [4], in [5] and in assay [6] was “inactive” throughout. Moreover, the Potency result in assay [7], in assay [8], in assay [9] and in assay [10] was “inactive” each time.

Turning to `CS(=O)(=O)c1ccc(Cl)cc1`, the Potency result in assay [1], in assay [2], in assay [3], in [4], in assay [5] and in [6] was “inactive” in each case. Also, the Potency entry in assay [7], in [8], in [9] and in assay [10] was “inactive” in each case.

Take `C=CC(=O)NCOCCCC`: the Potency entry in assay [1], in [2], in assay [3], in [4], in assay [5] and in [6] was “inactive” each time. Further, the Potency result in [10] was “inactive”.

In the case of `O=C1CCCCCCCCCCC1`, the Potency entry in assay [1], in assay [2], in assay [3], in assay [4], in assay [5] and in [6] was “inactive” each time. In addition, the Potency entry in assay [9] and in [10] was “inactive” each time.

Consider `C[Si](C)(C)N[Si](C)(C)C`, for which the Potency entry in [1], in [2], in assay [3], in assay [4], in assay [5] and in [6] was “inactive” each time. The Potency result in assay [9] and in assay [10] was “inactive” in each case.

`NC(=O)c1ncn([C@@H]2O[C@H](CO)[C@@H](O)[C@H]2O)n1`: the Potency result in assay [1], in [2], in assay [3], in assay [5] and in assay [6] was “inactive” throughout. Further, the Potency was 7.23 µM (active) in assay [4] and 18.3 µM (active) in [10].

As to `CCOC(=O)c1ccc(O)cc1`, the Potency entry in assay [1], in assay [2], in assay [3], in [4], in assay [5] and in [6] was “inactive” in each case. For the same molecule, the Potency result in [9] and in assay [10] was “inactive” in each case.

As to `OCc1ccc(Cl)cc1Cl`, the Potency entry in [1], in assay [2], in assay [3], in assay [4], in assay [5] and in assay [6] was “inactive” in each case. The Potency entry in assay [10] was “inactive”.

Take `CCCCCCCCC(=O)O`: the Potency entry in assay [1], in assay [2], in assay [3], in assay [4], in assay [5] and in assay [6] was “inactive” in each case. Further, the Potency result in assay [9] and in assay [10] was “inactive” in each case.

Take `CCCN(CCC)C(=O)SCC`: the Potency result in assay [1], in [2], in [3], in assay [4], in [5] and in assay [6] was “inactive” throughout. The Potency result in assay [9] and in assay [10] was “inactive” in each case.

For `Cc1ccc(Cl)cc1`, the Potency result in assay [1], in assay [2], in assay [3], in assay [4], in assay [5] and in assay [6] was “inactive” in each case. Further, the Potency entry in assay [9] and in assay [10] was “inactive” throughout.

Turning to `Cc1ccccc1Cl`, the Potency result in assay [1], in [2], in assay [3], in assay [4], in [5] and in assay [6] was “inactive” each time. Moreover, the Potency result in assay [9] and in assay [10] was “inactive” in each case.

On to `OC1CCCCC1`, for which the Potency entry in assay [1], in assay [2], in assay [3], in assay [4], in [5] and in assay [6] was “inactive” throughout. The Potency entry in assay [10] is “inactive”.

On to `N[C@@H](Cc1cc(I)c(Oc2ccc(O)c(I)c2)c(I)c1)C(=O)O`, for which the Potency entry in assay [1], in assay [2], in [3], in assay [6], in [9] and in assay [10] was “inactive” each time. For the same molecule, the Potency result in assay [5] is “inactive and 56.7 µM (active)”.

As for `CC(C)(CO)CO`, the Potency result in [1], in [2], in assay [3], in assay [6], in assay [7] and in [8] was “inactive” throughout. The Potency entry in assay [9] and in [10] was “inactive” each time.
